This is a sample that favours compounds with a hit; in the whole collection about 12% have one here.
AmpC inh no detg – AmpC beta-lactamase inhibition without detergent; Potency, µM (top dose mostly 57.1 µM), for inactives: at the top dose activity change, negative = inhibition, actives largely listed as inhibitors; P00811; AmpC nitrocefin hydrolysis, absorbance 480 nm, 0.0001% Triton; 330,000 tested, 0.52% active; AID 485341;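 also: plate controls were no compound for no effect and no enzyme for full effect; nearly all actives have a fitted effect of over 20% in size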
Target sequence (P00811 whole entry, looked up): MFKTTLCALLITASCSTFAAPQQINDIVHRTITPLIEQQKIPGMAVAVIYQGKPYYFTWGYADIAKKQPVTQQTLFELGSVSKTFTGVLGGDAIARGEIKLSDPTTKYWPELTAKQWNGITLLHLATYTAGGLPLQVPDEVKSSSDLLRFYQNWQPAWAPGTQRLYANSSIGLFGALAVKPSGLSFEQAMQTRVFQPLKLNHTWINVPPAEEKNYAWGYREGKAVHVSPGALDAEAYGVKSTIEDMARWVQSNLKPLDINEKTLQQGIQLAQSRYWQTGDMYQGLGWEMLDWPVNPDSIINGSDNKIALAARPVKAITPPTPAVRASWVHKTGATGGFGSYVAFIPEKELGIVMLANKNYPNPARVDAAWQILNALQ
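AmpC (5.3 nM in the dispensed reagent) in 20 mM phosphate pH 7.0 with 0.01% (detergent screen) or 0.0001% Triton X-100 was preincubated with compounds for 15 min at room temperature. Nitrocefin was then added from an 800 uM solution, and hydrolysis was followed at 480 nm.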
SARS PLpro yeast – inhibitors of SARS-CoV papain-like protease in yeast; S. cerevisiae expressing SARS-CoV PLpro, growth rescue; 330,000 tested, 0.19% active; Potency, µM (doses to about 32.9 µM), inactives show at the top dose activity, positive = growth rescue, hits mostly activators; calls by dose curve; also: 0% is about no effect; nearly all actives have a fitted effect of over 55% in size
Pf growth 96h – P. falciparum growth inhibition at 96 hour, primary screen for plastid delayed-death inhibitors; P. falciparum luciferase reporter growth, 96 h; Potency, µM (series often up to 28.7 µM), without a hit: top-dose activity change, negative = inhibition, most hits filed as inhibitors; 320,000 tested, 6.9% active; also: % is scaled to controls: 0 for no effect and ±100 for the full control effect
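Two parasite generations (96 h, 37 C, 5% CO2) of compound exposure in infected erythrocytes (0.05% parasitemia, 2% hematocrit). Luciferase-reporter P. falciparum; decreased luminescence indicates inhibited growth, aimed at apicoplast-acting delayed death.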
AmpC detergent – blocks E. coli AmpC beta-lactamase in detergent assay; AID 485294; Potency, µM (series often up to 114 µM), for inactives: at the top dose activity change, negative = inhibition, most hits filed as inhibitors; 370,000 tested, 0.041% active; AmpC hydrolysis of nitrocefin, absorbance 480 nm, 0.01% Triton;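 also: 0% = no-compound wells and -100% = no-enzyme wells; nearly all actives have a fitted effect of over 25% in size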
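AmpC (5.3 nM in the dispensed reagent) in 20 mM phosphate pH 7.0 with 0.01% (detergent screen) or 0.0001% Triton X-100 was preincubated with compounds for 15 min at room temperature. Nitrocefin was then added from an 800 uM solution, and hydrolysis was followed at 480 nm.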
Pf growth 48h – P. falciparum growth inhibition at 48 hours (one generation); P. falciparum luciferase growth in erythrocytes, 48 h; 310,000 tested, 5.9% active; Potency, µM (doses to about 28.7 µM), for inactives: top-dose activity change, negative = inhibition, most hits filed as inhibitors; also: % is scaled to controls: 0 for no effect and ±100 for the full control effect
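Compounds are pin-transferred into medium, infected erythrocytes (2% hematocrit, 0.1% parasitemia final) are added, and plates sit one parasite generation at 37 C in 5% CO2. Detection reagent is then added and luminescence measured.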
Sm TGR block – S. mansoni TGR enzyme inhibition; purified TGR, DTNB reduction, TNB absorbance 405 nm; 360,000 tested, 3% active; AID 485364; Potency, µM (titrated, usually from 114 µM), for the others: at the top dose activity change, negative = inhibition, actives largely listed as inhibitors; Q962Y6; also: % is scaled to controls: 0 for no effect and ±100 for the full control effect; nearly all actives have a fitted effect of over 60% in size
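First, TGR (20 nM dispensed) and NADPH were mixed with compound. Second, a 15 min room-temperature incubation followed. Third, further NADPH and then DTNB were added to start the reaction. Finally, TNB absorbance was monitored kinetically.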
* marks the source's active call; other numbers are inactive results; ? = inconclusive; nt = no result shown; [ ] = remark or other dose. Unless noted, calls follow the shape of the dose curve; as a rule, active = well fitted curve in the direction sought with a large enough effect; inconclusive = small, poorly fitted or top-dose-only effect, or another doubt; inactive = no such curve, though single readings can be large; an effect the other way counts as inactive or inconclusive. Potency is read from the fitted curve at half-maximal effect.

SMILES | AmpC inh no detg | SARS PLpro yeast | Pf growth 96h | AmpC detergent | Pf growth 48h | Sm TGR block
NC(=O)CC[C@H](NC(=O)c1ccc(F)cc1)C(=O)OCC(=O)NCc1ccc2c(c1)OCO2 | -11.5% | 6.3% | nt | nt | nt | nt
CCC(c1nnnn1CS(=O)(=O)c1ccc(C)cc1)N1CCN(c2nc3ccccc3s2)CC1 (centres undefined) | 0.9% | 6.9% | 9.2% | -10.8% | 8.28µM* | 0.0%
COc1ccc(OC)c(NC(=O)CCN2CCN(Cc3ccccc3)CC2)c1 | 14.4% | 1.8% | -5.5% | -12.9% | 13.1µM* | 3.7%
O=C(CN1C(=O)S/C(=C\c2ccccc2)C1=O)NC1CCS(=O)(=O)C1 (centres undefined) | -0.1% | -4.3% | 0.3% | ? | 25.9% | -9.8%
CS(=O)(=O)CC[C@@H](C(=O)NCCc1ccccc1)N1Cc2ccccc2C1=O | nt | nt | nt | -2.1% | nt | -1.0%
COc1nc2ccccc2nc1N1CCN(C)CC1 | 5.4% | 0.8% | -3.8% | 3.4% | -1.5% | -3.9%
COc1cc(CN(C2CCCCC2)S(=O)(=O)c2ccc(S(=O)(=O)N(C)C3CCCCC3)cc2)cc(OC)c1OC | 21.7% | 1.2% | 8.28µM* | 1.6% | ? | -4.5%
Cc1ccc(NC(=O)c2ccco2)c(NC(=O)Cc2cccs2)c1 | -28.0% | -1.7% | nt | -1.9% | 12.1% | 32.6%
O=C(CCCNS(=O)(=O)c1cccc2nsnc12)NCc1ccccc1 | 0.6% | 6.6% | 9.28µM* | -1.6% | 4.7% | 20.0%
Cc1ccc(C)c(N2CCN(C(=O)c3ccc(CS(=O)(=O)c4ccccc4C)o3)CC2)c1 | 82.1% | -3.9% | ? | ? | ? | 25.1µM*
Oc1ccc(COc2cccc3ccccc23)c2cccnc12 | -55.5% | -2.4% | 5.22µM* | -14.6% | 2.62µM* | 8.91µM*
Cc1cccc(N2CCN(C(=O)c3cccc(N4CCCC4=O)c3)C(C)C2)c1 (centres undefined) | 67.1% | -0.2% | ? | 1.3% | ? | 0.0%
Oc1ccc(/C=N/NC(=S)NC2CC3CCC2C3)cc1 (centres undefined) | -55.2% | 1.0% | ? | 1.4% | ? | -23.7%
Cc1ccc(OCC(=O)N2N=C(c3cccnc3)CC2(O)C(F)(F)F)cc1C (centres undefined) | -12.0% | 6.8% | 9.28µM* | -0.9% | ? | 5.5%
COc1ccc(S(=O)(=O)N2CCCCC2)cc1NC(=O)CN(Cc1ccco1)Cc1ccco1 | -10.2% | -4.4% | ? | 7.9% | 11.7µM* | ?
Cc1[nH]c2ccccc2c1C(=O)CN1CCC(C)CC1 | -9.6% | -2.1% | -34.6% | 0.7% | -0.8% | ?
COc1cc(C2NC(=O)c3ccccc3O2)cc(OC)c1OC (centres undefined) | -12.2% | -0.2% | ? | -11.7% | nt | 0.0%
O=C(Cc1ccccc1)NCC(=O)N/N=C/c1ccc([N+](=O)[O-])s1 | -13.7% | 1.5% | 5.22µM* | ? | ? | -24.5%
CCOC(=O)c1c(C)nc2c(c1-c1cc(OC)ccc1OC)C(=O)c1ccccc1-2 | -9.2% | 1.1% | -1.6% | 2.4% | -7.7% | 0.1%
Cc1ccc(C23CC4CC(CC(C(=O)N5CCN(C)CC5)(C4)C2)C3)cc1 | 143.0% | -5.5% | ? | -4.7% | ? | 8.5%
C=CCNC(=S)NN=C1CCCCCCC1 | -17.3% | -1.2% | -92.7%[5.75 µM] | 2.6% | 8.28µM* | -30.2%
CC(=O)NC1CC(=O)N(c2ccc3c(c2)OCCO3)C1 (centres undefined) | nt | nt | nt | -0.7% | nt | 47.7%
Cc1cc(C(=O)CSc2nnnn2-c2ccc(O)cc2)c(C)n1Cc1ccc2c(c1)OCO2 | 2.24µM* | 3.4% | -13.6% | -7.9% | ? | 0.0%
CCOC(=O)C1(CCOc2ccccc2)CCN(Cc2ccncc2)CC1 | -12.7% | -0.1% | ? | 0.7% | ? | 28.2µM*
COc1ccccc1NC(=O)c1csc2c1CCC(C)C2 (centres undefined) | 198.9% | -1.0% | ? | 5.6% | -80.3% | 50.1µM*
SMILES | AmpC inh no detg | SARS PLpro yeast | Pf growth 96h | AmpC detergent | Pf growth 48h | Sm TGR block
CCN(CC)CCCN1C(=O)C(=O)/C(=C(/O)c2ccc3c(c2)CC(C)O3)C1c1cccnc1 (centres undefined) | -8.4% | 2.6% | 1.47µM* | -12.6% | 10.8% | 3.1%
COc1ccc(N(CC(=O)Nc2ccc3c(c2)OCO3)S(=O)(=O)c2ccccc2)cc1OC | -8.8% | 0.2% | ? | -4.1% | 2.94µM* | -7.5%
CC(C)CNC(=O)C1CCCN(C(=O)NCc2ccccc2)C1 (centres undefined) | -1.5% | -0.1% | 4.65µM* | 4.2% | 4.1% | 10.4%
CC1Oc2ccccc2N(CC(=O)Nc2ccc3c(c2)OCO3)C1=O (centres undefined) | -8.2% | 2.3% | 22.9% | -20.2% | 20.6% | 4.2%
CCC(C)NC(=O)NC(=O)CSc1nnc(-c2ccccc2F)n1C1CC1 (centres undefined) | 14.1% | 0.1% | -7.0% | -6.2% | -8.2% | -0.3%
COc1ccc(C(=O)NCc2nnc(SCC(=O)Nc3cc(C)cc(C)c3)o2)cc1OC | 0.7% | 4.8% | 74.4% | -14.4% | 2.5% | -8.4%
COc1cc(C2c3c(-c4cc(C)cc(C)c4O)n[nH]c3C(=O)N2CCCO)cc(OC)c1OC (centres undefined) | 143.4% | -1.2% | -3.0%[5.75 µM] | ? | ? | 12.3%
CCN1/C(=C/c2cc[n+](C)cc2)C=Cc2cc(C)ccc21 | -10.0% | 6.5% | -26.4% | 4.2% | 0.738µM* | -2.4%
Nc1nc(-c2ccccc2)nc2sc3c(c12)CCCC3 | -18.1% | -9.3% | -1.2% | -8.2% | 152.5% | 0.1%
COc1ccc(S(=O)(=O)N2CCCCC2)cc1NC(=O)CN(C)C1CCCCC1 | 9.4% | 0.0% | ? | -14.3% | ? | 0.1%
CC(=O)c1ccc2c(c1)c(C#N)c1ccccc1[n+]2[O-] | -15.3% | -0.1% | 32.3% | -2.5% | 36.7% | -2.1%
Cn1c(=O)[nH]c(=O)c2c1nc(N1CCN(CCO)CC1)n2Cc1ccccc1 | -12.0% | 5.0% | ? | ? | -2.2% | 4.1%
COc1ccc2c(c1OC)C(=O)N1C2SC(C)(C)[C@H]1C(=O)NCC(C)C (some centres undefined) | -3.0% | -1.6% | -22.2% | -0.7% | ? | -0.4%
C(=N\Nc1nc2ccccc2[nH]1)/c1ccc2c(c1)OCCO2 | -45.5% | -1.5% | ? | 10.1% | ? | 3.9%
CCOc1cccc(N2C(=O)CC(N(CCc3ccc(OC)c(OC)c3)C(=O)CC)C2=O)c1 (centres undefined) | 61.7% | 1.2% | 5.86µM* | 0.9% | 0.0% | -22.7%
CC(C)NC(=O)c1cnc2sc(N3CCCCCC3)nn2c1=O | nt | nt | nt | 0.6% | nt | -0.3%
CCCCc1nc2ccccc2c(=O)n1-c1cccc(OC)c1 | nt | nt | nt | -6.0% | nt | -9.1%
Cc1cc(C(=O)N(Cc2nnc(-c3ccc(Cl)cc3)o2)C(C)C)c2ccccc2n1 | 138.3% | -0.8% | 10.4µM* | ? | 11.7µM* | -14.1%
CCOc1ccc(-c2cnc3n2CCC3)cc1 | -4.4% | 1.9% | 14.7µM* | 2.3% | nt | 5.8%
COc1ccc(C(C)=O)cc1CC(=O)Nc1cccc(S(=O)(=O)N2CCOCC2)c1 | -30.2% | 2.6%[6.58 µM] | 7.38µM* | 1.3% | 13.1µM* | 8.0%
O=C(CN1CCN(S(=O)(=O)c2cc(Cl)ccc2Cl)CC1)Nc1cccc(F)c1 | nt | nt | nt | -4.0% | nt | ?
